Assay results: paper PMC5540273 (PLoS ONE, 2017)

How the values were obtained:
Conditions in all cases: concentration: 1 μM, replicates: in singlicate; n = 1
[1] = system: LRRK2
[2] = system: LTK
[3] = system: LYN
[4] = system: T1, LZK
T1 construct: gene MAP3K13

[5] = system: MAK
[6] = system: MAP3K15
[7] = system: MAP3K1
[8] = system: MAP3K2
[9] = system: MAP3K3
[10] = system: MAP3K4
[11] = system: MAP4K2
[12] = system: MAP4K3
[13] = system: MAP4K4
[14] = system: MAP4K5
[15] = system: MAPKAPK2
[16] = system: MAPKAPK5
[17] = system: MARK1
[18] = system: MARK2
[19] = system: MARK3
[20] = system: MARK4
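Note: KINOMEscan kinase panel screen.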

Row | SMILES | %Inh [1] | %Inh [2] | %Inh [3] | %Inh [4] | %Inh [5] | %Inh [6] | %Inh [7] | %Inh [8] | %Inh [9] | %Inh [10] | %Inh [11] | %Inh [12] | %Inh [13] | %Inh [14] | %Inh [15] | %Inh [16] | %Inh [17] | %Inh [18] | %Inh [19] | %Inh [20]
1 | CSc1ccc(-c2nc3n(c2-c2ccncc2)CCC3)cc1 [SKF-105561] | 0% | 31% | 8% | 45% | 0% | 16% | 0% | 3% | 0% | 9% | 0% | 0% | 1% | 0% | 10% | 22% | 0% | 16% | 0% | 0%
2 | Cc1c(Cn2c3ccccc3n3c(=O)cc(N4CCOCC4)nc23)cccc1C(F)(F)F [GSK2306394] | 33% | 11% | 0% | 0% | 15% | 0% | 14% | 2% | 0% | 18% | 2% | 0% | 11% | 8% | 0% | 0% | 0% | 0% | 0% | 0%
3 | Cc1ccccc1-c1cc(-c2c[nH]nc2-c2ccccn2)ccn1 [GW680061] | 23% | 0% | 0% | 4% | 34% | 0% | 10% | 1% | 0% | 14% | 0% | 0% | 0% | 0% | 24% | 0% | 0% | 0% | 0% | 0%
4 | Nc1ncnc2occ(-c3ccc4c(c3)CCN4C(=O)Cc3cc(F)ccc3F)c12 [GSK2645446] | 0% | 0% | 0% | 0% | 0% | 0% | 0% | 6% | 0% | 50% | 0% | 35% | 0% | 11% | 11% | 0% | 0% | 0% | 0% | 0%
5 | COc1ccc(Nc2nccc(NCCNC(=O)Nc3cc(C)ccc3C)n2)cc1 [GSK1379899] | 23% | 0% | 0% | 0% | 20% | 0% | 1% | 0% | 0% | 3% | 0% | 3% | 16% | 26% | 15% | 0% | 0% | 0% | 0% | 9%
6 | CCCCc1nn2ncccc2c1-c1ccnc(NC2CC2)n1 [GW684374] | 0% | 0% | 0% | 0% | 19% | 0% | 3% | 0% | 0% | 6% | 0% | 0% | 0% | 0% | 0% | 0% | 0% | 0% | 0% | 0%
7 | COc1ccc2cc(-c3nc(-c4ccccc4C(C)C)[nH]c3-c3ccncc3)ccc2c1 [SB-660566] | 13% | 3% | 20% | 0% | 0% | 17% | 20% | 28% | 0% | 16% | 0% | 0% | 31% | 3% | 16% | 0% | 7% | 0% | 0% | 3%
8 | COC(=O)c1cccc(NC(=O)NC2CCN(c3ccnc(Nc4ccc(F)cc4)n3)C2)c1 (stereo not drawn) [GSK1379725] | 5% | 17% | 0% | 6% | 16% | 0% | 8% | 11% | 0% | 24% | 0% | 0% | 1% | 0% | 15% | 0% | 0% | 0% | 42% | 0%
9 | c1ccc(-c2ccnc3[nH]ccc23)cc1 [SB-693578] | 44% | 0% | 0% | 11% | 0% | 26% | 19% | 50% | 5% | 12% | 32% | 22% | 0% | 0% | 26% | 0% | 100% | 0% | 0% | 62%
10 | CC(C)c1cc(-c2ccc3c(N)n[nH]c3c2)nc(N)n1 [GSK2250882] | 0% | 0% | 0% | 0% | 0% | 0% | 0% | 2% | 2% | 1% | 0% | 0% | 1% | 0% | 23% | 0% | 0% | 9% | 0% | 0%
11 | Cn1cncc1C(=O)NC1CCN(c2ccnc(Nc3ccc(F)cc3)n2)C1 (stereo not drawn) [GSK1379717] | 0% | 6% | 0% | 0% | 22% | 0% | 2% | 11% | 0% | 13% | 0% | 0% | 7% | 30% | 4% | 0% | 0% | 0% | 0% | 0%
12 | Nc1cccc(-c2ccc3c(N)n[nH]c3c2)n1 [GSK2192730] | 0% | 0% | 0% | 0% | 26% | 0% | 23% | 0% | 0% | 25% | 59% | 0% | 0% | 0% | 0% | 0% | 0% | 10% | 0% | 0%
13 | Nc1nccc(-c2c(-c3ccc(F)cc3)ncn2C2CCN(Cc3ccccc3)CC2)n1 [SB-219980] | 0% | 11% | 0% | 0% | 0% | 0% | 0% | 29% | 0% | 0% | 19% | 16% | 10% | 73% | 0% | 0% | 5% | 1% | 0% | 1%
14 | COc1ccc(Nc2nccc(N3CCC(NC(=O)c4cc5ccccc5s4)C3)n2)cc1 (stereo not drawn) [GSK1379738] | 0% | 0% | 0% | 23% | 86% | 0% | 5% | 0% | 0% | 29% | 0% | 2% | 0% | 0% | 0% | 0% | 0% | 0% | 3% | 0%
15 | O=C(Nc1n[nH]c2nc(-c3ccco3)c(Br)cc12)C1CCN(Cc2ccccc2)C1.O=C(O)[C@H](O)[C@@H](O)C(=O)O (stereo not drawn) [SB-742034] | 0% | 11% | 2% | 0% | 25% | 12% | 18% | 21% | 24% | 0% | 14% | 2% | 0% | 0% | 5% | 5% | 27% | 14% | 0% | 14%
16 | Cc1cnc(N)c(/C=C/c2cncc(C(=O)NCCc3ccc(Cl)cc3Cl)c2)c1.Cl [GSK190937] | 0% | 0% | 20% | 0% | 9% | 0% | 7% | 0% | 0% | 0% | 4% | 0% | 17% | 18% |  |  | 0% | 6% | 0% | 0%

Row | SMILES | %Inh [1] | %Inh [2] | %Inh [3] | %Inh [4] | %Inh [5] | %Inh [6] | %Inh [7] | %Inh [8] | %Inh [9] | %Inh [10] | %Inh [11] | %Inh [12] | %Inh [13] | %Inh [14] | %Inh [15] | %Inh [16] | %Inh [17] | %Inh [18] | %Inh [19] | %Inh [20]
17 | CC(=O)c1c(C)c2cnc(Nc3ccc(N4CCNCC4)cn3)nc2n(C2CCCC2)c1=O | 0% | 0% | 0% | 89% | 0% | 0% | 0% | 0% | 0% | 14% | 0% | 17% | 0% | 0% | 0% | 0% | 6% | 0% | 0% | 13%
18 | COc1cccc(CNC(=O)NC2CCN(c3ccnc(Nc4ccc(F)cc4)n3)C2)c1 (stereo not drawn) [GSK1379723] | 25% | 59% | 0% | 0% | 23% | 0% | 7% | 0% | 0% | 13% | 0% | 8% | 2% | 1% | 16% | 0% | 0% | 0% | 0% | 0%
19 | Cc1nccc(-c2c(-c3ccc(F)cc3)ncn2CCCN2CCOCC2)n1.Cl [SB-282975] | 0% | 30% | 9% | 0% | 25% | 28% | 20% | 17% | 19% | 22% | 0% | 1% | 30% | 37% | 0% | 4% | 0% | 4% | 7% | 45%
20 | Cc1ccc(NC(=O)c2ccc(Cl)cc2)cc1-c1ccc(C(=O)Nc2ccncc2)cc1 [GSK1398467] | 100% | 19% | 30% | 3% | 0% | 0% | 12% | 0% | 0% | 0% | 0% | 0% | 13% | 3% | 24% | 0% | 36% | 80% | 0% | 0%
21 | O=C1NC(=O)C(c2ccc(Cl)cc2)=C1Nc1ccc(O)cc1 [SB-340867] | 0% | 0% | 8% | 0% | 7% | 7% | 0% | 0% | 11% | 28% | 0% | 0% | 0% | 0% | 8% | 0% | 0% | 1% | 20% | 0%
22 | COc1ccc(CSc2nnc(-c3ccc4c(c3)CCO4)o2)cc1 | 0% | 0% | 0% | 3% | 0% | 0% | 0% | 0% | 0% | 8% | 0% | 0% | 0% | 0% | 0% | 0% | 0% | 21% | 0% | 0%
23 | Cc1cccc2c(-c3ccncn3)c(-c3ccc(F)cc3)nn12 [GW515532] | 53% | 0% | 0% | 0% | 57% | 0% | 0% | 0% | 0% | 0% | 0% | 12% | 7% | 0% | 8% | 0% | 0% | 0% | 5% | 0%
24 | COC(=O)c1cccc(NC(=O)NC2CCN(c3ccnc(Nc4ccc(OC)cc4)n3)C2)c1 (stereo not drawn) [GSK1379746] | 0% | 15% | 0% | 34% | 15% | 0% | 0% | 0% | 0% | 12% | 0% | 0% | 0% | 0% | 14% | 0% | 0% | 0% | 4% | 0%
25 | Cc1ccc(-c2nc(Nc3ccncc3)c3ccccc3n2)s1 [GSK189015] | 54% | 1% | 0% | 0% | 36% | 12% | 40% | 0% | 0% | 26% | 0% | 19% | 23% | 15% | 25% | 0% | 7% | 0% | 22% | 13%
26 | COc1ccc(Nc2nccc(-c3ccc(NC(=O)c4cc5cc(F)ccc5[nH]4)cc3)n2)cc1 [GSK1229496] | 0% | 0% | 0% | 21% | 22% | 0% | 0% | 5% | 0% | 0% | 0% | 0% | 0% | 0% | 0% | 0% | 0% | 0% | 0% | 0%
27 | CC(C)c1ccc(O)cc1Nc1ccnc2ccc(C(F)(F)F)cc12 [GW482059] | 51% | 0% | 0% | 0% | 25% | 13% | 0% | 0% | 1% | 13% | 0% | 0% | 26% | 37% | 16% | 0% | 0% | 0% | 0% | 6%
28 | CC[C@@H]1CO[C@H](C(=O)Nc2ccccc2)CN1c1cc(-c2ccc3c(N)n[nH]c3c2)nc(NC)n1 [GSK2376236] | 0% | 5% | 0% | 0% | 21% | 0% | 21% | 0% | 0% | 0% | 0% | 0% | 0% | 0% | 0% | 0% | 0% | 5% | 0% | 0%
29 | CNc1nc(-c2ccc3c(N)n[nH]c3c2)cc(N2C[C@@H](C(=O)Nc3ccccc3)CC[C@H]2C)n1 [GSK2298859] | 0% | 0% | 0% | 20% | 9% | 0% | 0% | 0% | 0% | 0% | 0% | 0% | 6% | 0% | 0% | 0% | 0% | 0% | 0% | 11%
30 | CS(=O)(=O)CCNCc1nc(-c2ccc3ncnc(Nc4ccc5c(cnn5Cc5ccccc5)c4)c3c2)cs1.Cl.Cl [GW569716] | 22% | 0% | 0% | 42% | 11% | 0% | 12% | 1% | 0% | 5% | 0% | 9% | 0% | 0% | 19% | 0% | 0% | 0% | 0% | 0%
31 | FC(F)(F)c1ccccc1-c1cc(-c2c[nH]nc2-c2ccccn2)ccn1 [GW679396] | 1% | 5% | 0% | 11% | 35% | 0% | 11% | 0% | 0% | 24% | 0% | 0% | 10% | 3% | 0% | 8% | 0% | 0% | 0% | 12%
